Source: PubChem BioAssay (several laboratories)
This is a sample that favours compounds with a hit; in the whole collection about 0.79% have one here.
sEH inh = inhibitors of human soluble epoxide hydrolase; P34913; recombinant human sEH enzymatic activity assay; inhibition, % at 2 µM; 0.34% of 91,000 active; in the data active = inhibition above about 80%
sEH activator = increases human soluble epoxide hydrolase activity; P34913; purified human sEH enzymatic activity, activator screen; activation, % at 2 µM; 0.04% of 91,000 active; AID 717; in the data active = activation above about 37%
Calb biofilm kill = kills Candida albicans biofilms | C. albicans biofilm + clotrimazole, Alamar Blue | AID 834 | inhibition, % at 6 µM | 0.14% of 85,000 active;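 active = inhibition above 20%; inactive = inhibition below 20%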;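 also: preformed 24 hr biofilms exposed to compound for 48 hr; 0% = biofilm without compound and 100% = blank killed by clotrimazole plus chlorhexidine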
BAP1 inh = human BAP1 deubiquitinase inhibition; recombinant BAP1, Ub-AMC hydrolysis fluorescence kinetic; hits give low values; calls only at 20 µM; 0.48% of 72,000 active;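 active = activity remaining at or below 50% of control, provided the compound also passes the data quality filters; inactive = the rest, including low values that fail the filters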;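 also: 100% = DMSO wells rate and 0% = substrate alone blank rate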
LYP inh 2 = blocks human PTPN22 phosphatase activity; 0.21% of 96,000 active; recombinant LYP catalytic domain, DiFMUP fluorescence; inhibition, % at 2 µM;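 active = inhibition at 2 µM at or above a set limit, the screen mean plus 3 SD, cut at about 24% in these data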;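 also: 0% = DMSO with enzyme and 100% = enzyme fully blocked by orthovanadate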
Target sequence (Q9Y2R2 whole entry, looked up, the tested form may be a part): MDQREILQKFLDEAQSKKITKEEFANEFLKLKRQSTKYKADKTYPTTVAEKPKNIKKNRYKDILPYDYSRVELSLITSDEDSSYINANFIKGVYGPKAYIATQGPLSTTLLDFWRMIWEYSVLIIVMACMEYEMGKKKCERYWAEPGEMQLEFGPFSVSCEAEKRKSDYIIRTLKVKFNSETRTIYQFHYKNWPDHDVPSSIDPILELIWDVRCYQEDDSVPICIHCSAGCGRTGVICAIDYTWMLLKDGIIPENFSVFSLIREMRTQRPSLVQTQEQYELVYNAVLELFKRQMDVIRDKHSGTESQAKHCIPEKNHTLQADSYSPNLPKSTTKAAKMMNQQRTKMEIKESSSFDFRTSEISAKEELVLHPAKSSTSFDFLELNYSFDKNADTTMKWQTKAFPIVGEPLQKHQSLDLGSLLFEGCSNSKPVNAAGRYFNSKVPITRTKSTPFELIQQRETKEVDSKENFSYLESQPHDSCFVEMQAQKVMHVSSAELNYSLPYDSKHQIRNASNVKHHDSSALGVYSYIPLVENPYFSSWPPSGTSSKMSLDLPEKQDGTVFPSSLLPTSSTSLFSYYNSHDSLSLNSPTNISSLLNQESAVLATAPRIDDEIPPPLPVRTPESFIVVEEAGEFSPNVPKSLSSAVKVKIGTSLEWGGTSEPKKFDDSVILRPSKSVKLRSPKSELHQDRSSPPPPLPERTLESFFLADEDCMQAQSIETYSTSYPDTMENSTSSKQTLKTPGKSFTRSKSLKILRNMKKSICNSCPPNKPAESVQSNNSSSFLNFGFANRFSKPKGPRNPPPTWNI
LYP act = increases human PTPN22 phosphatase activity. recombinant LYP, DiFMUP fluorescence; 0 = plate median, 100 = signal doubled. activation, % at 2 µM. AID 697. Q9Y2R2. 0.11% of 96,000 active;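 active = activation at 2 µM above a set limit, the mean plus 5 SD, cut at about 37% in these data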
* marks the source's active call; other numbers are inactive results; i = inactive; x = no result given; + = active, no number.

SMILES	sEH inh	sEH activator	Calb biofilm kill	BAP1 inh	LYP inh 2	LYP act
Cc1ccc(O)c(C(=O)c2cnn(-c3ccccc3)c2)c1	9	-7	x	x	-27	25
COc1ccc(NC(=O)C2CCCO2)cc1Cl (stereo not drawn)	5	-8	-3	x	24*	-25
Cc1nn(Cc2ccccc2Cl)c(C)c1NC(=O)c1nc2ncccn2n1	10	-8	3	x	-8	4
CC(C)CNC(=O)c1nn2c(C(F)(F)F)cc(-c3cccs3)nc2c1Br	x	x	x	i	x	x
O=C(O)c1ccc(Cl)c(S(=O)(=O)NCc2ccccc2)c1	x	x	x	i	x	x
O=C(NCCC1=CCCCC1)C1CCN(c2nc3ccccc3o2)CC1	85*	-85	3	x	1	-1
CCOc1ccc(NC(=O)NCCCSC2CCCCC2)cc1	85*	-86	8	x	-5	7
CC1=NN(c2cccc(C(=O)O)c2)C(=O)/C1=C\C=C\c1ccco1	-19	19	1	x	7	-7
COC(=O)c1cc(NC(=O)c2sc3cc(C)ccc3c2Cl)cc(C(=O)OC)c1	x	x	x	i	x	x
Clc1ccccc1-c1nnc2sc(-c3ccccn3)nn12	-36	38*	10	i	-26	31
CN1CCn2c1nc(N1CCOCC1)nc2=O	6	-6	4	i	31*	-33
Cc1ccc(NC(=O)NC2CCCCC2)cc1Cl	95*	-95	-1	i	-2	2
Cc1cc(NC(c2cccnc2)c2c(C)[nH]c3ccccc23)no1 (stereo not drawn)	x	x	27*	i	x	x
Cc1ccc(NC(C)c2cc(Cl)ccc2O)cc1 (stereo not drawn)	-16	14	35*	x	3	-1
CCn1c(CSc2nc3ccccc3s2)nnc1SCC(=O)c1ccc(Cl)cc1	-16	17	x	x	1	-3
Cc1nn(-c2ccccc2)c(C)c1/C=N/NC(=O)c1cc(C23CC4CC(CC(C4)C2)C3)[nH]n1	-2	5	x	x	38*	-34
COc1cc(OC)cc(C(=O)Nc2ccccc2C(=O)N2CCCC2)c1	-8	9	0	x	52*	-51
COc1ccc(CCn2c(N)c(C(=O)NCc3ccco3)c3nc4ccccc4nc32)cc1OC	-10	8	9	i	14	-14
CC1=C(C(=O)OCCc2ccccc2)C(c2cc3c(cc2Br)OCO3)NC(=O)N1C (stereo not drawn)	x	x	x	i	x	x
CCc1cc2cc(C)ccc2nc1SCC(=O)Nc1cc(C)on1	-6	7	7	x	-6	2
CC(C)CC(=O)Nc1cc2nn(-c3ccccc3)nc2cc1Cl	4	-2	53*	x	3	-6
CN1CCN(S(=O)(=O)c2cccc([N+](=O)[O-])c2)CC1	-35	39*	x	x	-3	5
OC(COCc1ccccc1)CN1CCN(c2ccccc2F)CC1 (stereo not drawn)	24	-25	10	i	-10	7
c1cnc(SCCOc2ccc3c(c2)CCC3)nc1	7	-5	46*	x	-4	1
O=C(N/N=C/c1ccc(O)cc1)c1csc2ccccc12	84*	-84	x	x	6	-4
SMILES	sEH inh	sEH activator	Calb biofilm kill	BAP1 inh	LYP inh 2	LYP act
Cc1cccc(C)c1N1C(=O)c2ccccc2C1=O	3	-4	40*	i	0	0
Cc1cc(NC(=O)CSc2c(C)[nH]c3ccccc23)no1	x	x	2	i	x	x
C=CCOC(=O)C1=C(C)NC2=C(C(=O)CC(C)(C)C2)C1c1cc(Br)c(O)c(OC)c1 (stereo not drawn)	x	x	x	i	x	x
CCn1cc(C(=O)NCc2ccco2)c(=O)c2cc(S(=O)(=O)N3CCCCCC3)ccc21	15	-14	-3	i	8	-10
Cc1cc([N+](=O)[O-])ccc1N1C(=O)C2C3c4ccccc4C(c4ccccc43)C2C1=O (stereo not drawn)	x	x	x	i	x	x
Cc1ccc2c(Cl)cc(Cl)c(OCC(=O)NC(=O)NCc3ccco3)c2n1	1	1	1	i	3	0
O=C(Cn1ncc2c(=O)oc3ccccc3c21)N1CCc2ccccc2C1	x	x	22*	i	x	x
Cc1ccc(CCNC(=O)C2CCCN(S(=O)(=O)c3cccc4nsnc34)C2)cc1 (stereo not drawn)	83*	-83	3	i	3	-4
O=C1c2cccc3c(N4CCCCC4)ccc(c23)C(=O)N1CCOC(=O)C12CC3CC(CC(C3)C1)C2	x	x	x	i	x	x
CCCOc1cccc(/C=N/NC(=O)c2csc(C)c2C)c1	86*	-86	x	x	-1	-1
COc1cc(C(=O)NCC(=O)O)cc(OC)c1OC	x	x	x	i	x	x
O=[N+]([O-])c1ccc(N2CCNCC2)cc1NCCOc1ccc(Cl)cc1	x	x	x	i	x	x
CCOc1ccc(NC(=O)c2ccc(C)cc2)cc1	x	x	x	i	x	x
CCOC(=O)Cn1nnnc1CN(Cc1cccs1)Cc1cc2cc(C)ccc2[nH]c1=O	4	-2	6	x	6	-5
O=[N+]([O-])c1ccc(/C=N/Nc2nc(-c3ccccc3)c3cc(Br)ccc3n2)o1	-10	9	x	x	-6	6
N#Cc1nc(-c2ccc(OCc3ccc(Cl)cc3)cc2)oc1NCCCn1ccnc1	-2	2	5	i	26*	-27
O=C(NCCC1=CCCCC1)NC12CC3CC(CC(C3)C1)C2	97*	-97	11	x	-2	1
CC(C)(C)c1cc(NCCCn2ccnc2)n2ncc(-c3ccc(Cl)cc3)c2n1	-8	11	-2	x	38*	-36
CCN(CC)C(C(=O)Nc1ccc(C(C)C)cc1)c1ccc2c(c1)OCO2 (stereo not drawn)	-38	38*	9	x	1	3
O=C(Nc1ccc2oc(-c3ccc(F)cc3)nc2c1)c1cccc(Cl)c1	x	x	x	i	x	x
Cc1cc(NCCOCCO)n2ncc(-c3ccc(Cl)cc3)c2n1	-1	4	11	i	-2	-5
O=C(NC(C(=O)N/N=C/c1ccccc1)c1n[nH]c(=O)c2ccccc12)c1ccccc1 (stereo not drawn)	-1	-2	8	x	26*	-24
C(=C/c1ccnc2nc(SC/C=C/c3ccccc3)nn12)/c1ccccc1	-2	4	x	x	33*	-31
CCOC(=O)c1ccc(NC(=O)CSc2nc(NC(=O)c3ccccc3)c3c(C)c(C)oc3n2)cc1	-9	6	9	x	25*	-24
Clc1ccc(-c2nn3c(-c4ccccn4)nnc3s2)c(Cl)c1	x	x	9	i	x	x
Cc1cc(C)cc(-c2nc(-c3ccncc3)no2)c1	12	-13	21*	i	-6	3
CCOC(=O)c1c(NC(=O)c2cc3cc(Br)ccc3oc2=O)sc2c1CCC(C)C2 (stereo not drawn)	x	x	x	i	x	x
O=C(Nc1cccc(Br)c1)c1ccc(Cl)c(S(=O)(=O)N2CCOCC2)c1	95*	-95	4	x	-1	1
